Results reported in PubChem BioAssay AID651812 (National Center for Advancing Translational Sciences (NCATS), 2012).
Out of some 2,100 compounds screened, about 650 (31%) were called active. About 16% were inconclusive and are not listed. Calls follow the shape of the dose curve; as a rule, active = well fitted inhibition curve with a large enough effect; inconclusive = small, poorly fitted or top-dose-only effect; inactive = flat fitted curve, though single readings scatter. Some of the results follow.

Assay: qHTS for inhibitors of Vif-A3G interactions: Cherry picks; also: nearly all actives have a fitted effect of over 80% in size; as to activity, negative = fluorescence increase: % of control where 0% means no effect
Details: HeLa A3G-eYFP + Vif (tagged APOBEC3G with the HIV-1 protein that degrades it), 24 h; Potency: eYFP fluorescence increase; series mostly up to 36.9 µM; activity, negative = fluorescence increase: at the top concentration
How it was run: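 Cherry-picked compounds tested at several concentrations on A3G-eYFP/Vif HeLa cells for 24 hours; loss of Vif-driven degradation read as eYFP fluorescence by cytometric plate imaging, 488 nm excitation, 500-530 nm emission.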
Potency is read from the fitted curve at half-maximal effect.

SMILES	Potency	activity, negative = fluorescence increase
CN(C)c1ccc(/C=C/c2cc[n+](C)cc2)cc1	15.8 µM (active)	
Nc1nc2n[nH]nc2c(=O)[nH]1		-21.5% (inactive)
COc1cc(Cl)c(C)cc1NC(=O)CN1CCN(C(=O)C2CC2)CC1		-5.23% (inactive)
Cc1nonc1NC(=O)CSc1nc2c(C)cccc2cc1C#N	18.4 µM (active)	
Cc1ccc(NC(=S)NC(=O)c2ccc(F)cc2)cc1S(=O)(=O)Nc1cccc(Cl)c1		3.25% [at 46.1 µM] (inactive)
COc1ccc(C(=O)Nc2sc3c(c2C#N)CCN(C(C)=O)C3)cc1		-8.58% (inactive)
Cc1ccc(Cn2c(SCc3ccc(C(=O)NC4CCCC4)cc3)nc3ccncc32)cc1		3.2% [at 46.1 µM] (inactive)
Oc1ccc(C2=NNC(=NCc3ccc4c(c3)OCO4)SC2)c(O)c1		-6.47% (inactive)
COc1ccc(-c2n[nH]c(C)c2-c2ccc(OC)c(OC)c2)c(O)c1		-8.88% (inactive)
Cc1ccc(C)c(Cn2c(=O)n(CCCC(=O)NCc3ccco3)c(=O)c3sccc32)c1		-1.81% (inactive)
CC(=O)Nc1ccc(-c2ccnc3c2CC(C(=O)NCc2ccccc2)O3)cc1 (centres undefined)		-8.78% (inactive)
COc1cc(OC)cc(C(=O)Nc2ccc(N3CCN(C(=O)c4cccs4)CC3)cc2)c1		-1.42% (inactive)
COc1ccc(C(=O)N/N=C/c2ccccc2OC(=O)c2ccccc2)cc1		-1.22% (inactive)
CN(C)CCCN(C(=O)/C=C/c1cccs1)c1nc2ccc(F)cc2s1		-28.8% [at 46.1 µM] (inactive)
CCSc1nnc(-c2sc3nnc(-c4ccccc4)c(-c4ccccc4)c3c2N)o1	10.3 µM (active)	
Cc1ccccc1-n1c(/C=C/c2c(C)n(C)c3ccccc23)nc2ccccc2c1=O	8.2 µM (active)	
COc1ccc2nc(NC(=O)Nc3ccccc3OC)sc2c1		0.903% (inactive)
COc1cc(SC)ccc1C(=O)N1CCN(c2ccccc2OC)CC1		-7.48% (inactive)
CCN(CC)c1nc(C=Cc2ccc(N(C)C)cc2)c2nccnc2n1	2.06 µM (active)	
CC(C)c1ccc(C(=O)NCCCNC(=O)c2cnccn2)cc1		-3.75% (inactive)
COc1ccc2nc(SCC(C)=O)c(C#N)cc2c1	3.26 µM (active)	
Cn1cccc1/C=C1\CC(C(C)(C)C)C/C(=C\c2cccn2C)C1=O (centres undefined)	7.31 µM (active)	
Cc1cc(/C=C/c2ccnc3ccccc23)ccc1N(C)C	20.6 µM (active)	
O=S(=O)(Nc1nc2ccccc2nc1N1CCN(c2ccccn2)CC1)c1ccc(Cl)cc1	23.1 µM (active)	
CCSc1nccc(-c2nn(-c3ccc(C)cc3)ccc2=O)n1		-4.33% (inactive)
Cc1noc(C)c1COc1cccc(C(=O)OCC(=O)N2CC(=O)Nc3ccccc32)c1		-5.26% (inactive)

SMILES	Potency	activity, negative = fluorescence increase
CC1(C)Cc2nc3sc4c(SCC(=O)NCc5ccco5)ncnc4c3cc2CO1		2.17% (inactive)
CN1/C(=C\C=C(/C#N)C(=O)Nc2ccc(Cl)cc2)C(C)(C)c2ccccc21	4.98 µM (active)	
COc1cc(/C=C(/C(=O)c2cccs2)c2nc3ccccc3[nH]2)ccc1O		-7.69% (inactive)
CCn1c(=O)c2cc(C(=O)NCCCOC)sc2c2ccccc21		-7.54% (inactive)
COc1cccc2sc(Nc3nc(-c4cc5ccccc5oc4=O)cs3)nc12		-3.79% (inactive)
COC(=O)c1cc(Nc2nc3ccccc3nc2NS(=O)(=O)c2ccc(C)cc2)ccc1Cl		7.34% [at 46.1 µM] (inactive)
COc1ccc(N/C=C/c2nc(SC)nnc2C)cc1		-23.1% [at 46.1 µM] (inactive)
CC(=O)Nc1ccc(C2=CC(=O)C[C@H](c3ccc(Cl)cc3)C2)cc1	18.4 µM (active)	
CCOC(=O)c1[nH]c(C)c(C(=O)Nc2cc(OC)ccc2OC)c1C		-9.64% (inactive)
Cc1ccc(C(=O)NC(=C(Cl)Cl)S(=O)(=O)c2ccc(Cl)cc2)cc1		-21.2% (inactive)
Cn1cccc1/C=C1\SC(=Nc2cccc(O)c2)NC1=O		-6.02% (inactive)
Cc1ccc([N+](=O)[O-])cc1-c1ccc(/C=C(\C#N)c2[nH]nc(N)c2C#N)o1		-8.72% (inactive)
COc1cc(C2Nc3ccc4ncccc4c3C3=C2C(=O)CCC3)ccc1O (centres undefined)		-1.83% (inactive)
CC(C)=CCn1c2ccc(NC(=O)NCc3ccc(F)cc3)cc2c(=O)n1C		-6.27% (inactive)
CN1/C(=C/C=C(/C#N)C(N)=O)C(C)(C)c2ccccc21		-16.1% (inactive)
N#Cc1ccc(/C=C\c2nccc3c2[nH]c2ccccc23)cc1	14 µM (active)	
CC(C)CCNC(=O)c1ccc2c(c1)NC(=O)C(CS(=O)(=O)Cc1cccc(Br)c1)N2 (centres undefined)		4.76% [at 46.1 µM] (inactive)
COc1cc(/C=C2\COC/C(=C\c3cc(OC)c(OC)c(OC)c3)C2=O)cc(OC)c1OC		-2.34% (inactive)
CN(C)c1ccc(/C=C/c2ccnc3ccccc23)cc1	18.4 µM (active)	
Cc1ccc(NC(=O)c2ccc(NCc3ccco3)c([N+](=O)[O-])c2)cc1Cl	18.4 µM (active)	
COC(=O)COc1cccc2c(=O)n(CC(=O)NCc3ccccc3)ccc12		-15.8% (inactive)
COc1ccc(N=Cc2sc(O)c3ccccc23)cc1	12.5 µM (active)	
CN(C)c1ccc(/C=C2/C[N+](C)(C)C/C(=C/c3ccc(N(C)C)cc3)C2=O)cc1	9.2 µM (active)	
C=CCNC(=S)N/N=C(\C)c1ccc(OC)cc1		6.78% [at 46.1 µM] (inactive)
Cc1ccc(S(=O)(=O)N2CCN(C(=O)CSC(=S)N3CCCC3)CC2)c(C)c1		2.82% [at 46.1 µM] (inactive)
Cc1cccc(NC(=O)/C(C#N)=C/c2cn(CC(=O)NCc3ccco3)c3ccccc23)c1C		-14.4% (inactive)

SMILES	Potency	activity, negative = fluorescence increase
C[C@H](O)[C@@H]1CN2CCc3c([nH]c4ccccc34)[C@@H]2C[C@@H]1N(C)C(=O)c1ccco1		-0.738% (inactive)
CC(=O)Nc1cccc(-c2ccnc3c2CC(C(=O)NCc2ccco2)O3)c1 (centres undefined)		-4.86% (inactive)
COc1cc(-c2cc(NC=O)c3ncc(-c4ccc(C(C)=O)cc4)n3c2)cc(OC)c1OC		0.567% (inactive)
CCS(=O)(=O)c1nn2c(N)c(/C=C3/C=CC(=O)C(OC)=C3)c(=O)nc2s1		13.5% [at 46.1 µM] (inactive)
COc1ccc(S(=O)(=O)N2CCN(C(=O)c3ccc([N+](=O)[O-])o3)CC2)cc1		1.28% (inactive)
CCOc1ccc(Br)cc1C(=O)Nc1ccc(C(=O)NCC(C)C)cc1	6.51 µM (active)	
O=C(N=c1ccn(-c2nc3ccccc3nc2NS(=O)(=O)c2ccc(Cl)cc2)cc1)c1cccs1	16.4 µM (active)	
CC1C/C(=C/c2cccs2)C(=O)/C(=C/c2cccs2)C1 (centres undefined)		2.31% (inactive)
CC1(C(=O)Nc2ccc3c(c2)OCO3)Cc2c(-c3ccccc3)ccnc2O1 (centres undefined)		1.09% (inactive)
CC(C)c1ccc(NC(=O)Nc2cnccn2)cc1		-3.55% (inactive)
C/C(CCc1ccc2c(c1)OCO2)=N\NC(=S)NC(C)C		-17.7% [at 46.1 µM] (inactive)
COc1ccccc1NS(=O)(=O)c1cc([N+](=O)[O-])ccc1N/N=C/c1c(C)[nH]c2ccccc12	2.8 µM (active)	
Cc1cc(C(F)(F)F)c2c(N)c(C(=O)Nc3cc(C)on3)sc2n1	8.2 µM (active)	
Cc1ccccc1NCC(=O)N=Nc1c(O)[nH]c2ccc([N+](=O)[O-])cc12		-23.3% (inactive)
C=CCN1C(=O)c2cccc3c(N4CCCCC4)ccc(c23)C1=O	20.6 µM (active)	
O=C(N/N=C/c1ccsc1)c1cc(-c2cccs2)nc2ccccc12		-2.5% (inactive)
CCOC(=O)COn1c(=O)c(-c2ccc(Br)cc2)[n+]([O-])c2ccccc21		-1.62% [at 46.1 µM] (inactive)
COc1cc2ccccc2cc1C(=O)N/N=C/c1cccnc1		-15.3% (inactive)
Cc1ccc2nc(NS(=O)(=O)c3ccc(Cl)cc3)c(Nc3ccc(C(=O)O)cc3)nc2c1		-6.95% [at 46.1 µM] (inactive)
COc1ccc(C2=NOC(C(=O)NCc3ccc(F)cc3)C2)cc1 (centres undefined)		-7.76% (inactive)
COc1cc(OC)cc(C(=O)N2CC(=O)Nc3ccccc32)c1		-6.01% (inactive)
O=S(=O)(Nc1nc2n(n1)C(c1ccccc1)C=C(c1ccc(Cl)cc1)N2)c1ccccc1 (centres undefined)	18.4 µM (active)	
N#CCC(=O)N/N=C/c1ccc(N2N=C(c3ccccc3)CC2c2ccccc2)cc1 (centres undefined)	20.6 µM (active)	
O=C(NC(=S)N1CCN(c2ccccn2)CC1)c1ccccc1		-8.21% [at 46.1 µM] (inactive)
COc1ccc(OC)c(NC(=O)Cn2c(=O)n(-c3ccc(Cl)cc3)c(=O)c3c(C)c(C)sc32)c1	14.6 µM (active)	
O=[N+]([O-])/C=C\c1ccc(N2CCCC2)c(F)c1		-7.46% [at 46.1 µM] (inactive)

SMILES	Potency	activity, negative = fluorescence increase
COc1ccc(CN(C(C)=O)c2cccc(C)c2C)cc1		-5.97% (inactive)
CCCCOc1ccc(-c2nnn(CC(=O)NCc3ccco3)n2)cc1		-5.01% (inactive)
O=[N+]([O-])c1cc(O)c2ncccc2c1		-0.625% (inactive)
Cc1nc2c3cc(F)ccc3n(Cc3ccccc3)c2s1		-4.45% (inactive)
O=C1/C(=C\c2ccc(O)cc2)SC(=S)N1Cc1ccccc1		8.8% [at 46.1 µM] (inactive)
COc1cccc(C(=O)N/N=C/C(Br)=C/c2ccccc2)c1		-2.9% (inactive)
COc1ccc(S(=O)(=O)N2CCCOC2CNC(=O)C(=O)NCCc2ccco2)cc1C (centres undefined)		0.138% (inactive)
CC(=O)Oc1ccc(N2C(=O)c3cccc4c([N+](=O)[O-])ccc(c34)C2=O)cc1	1.46 µM (active)	
CCOC(=O)c1ccc(NC(=S)Nc2cccc(C)n2)cc1		3.99% [at 46.1 µM] (inactive)
CC(C)n1cc(/C=C/c2cc[n+](C)cc2)c2ccccc21	0.25 µM (active)	
CC1=CC(C)(C)NC(=S)N1c1ccc2ccccc2c1		-1.3% (inactive)
CN(C)c1ccc(/C=C2\SC(N3CCCCC3)=NC2=O)cc1	23.1 µM (active)	
COc1ccc(-c2n[nH]c3c2CN(C(=O)c2ccc(OC)c(OC)c2)CC3)cc1		1.56% (inactive)
c1ccc(-c2cnn3c(-c4ccccc4)c(-c4ccccc4)nc3n2)cc1	3.66 µM (active)	
CCOC(=O)N1CCN(c2c(NCc3ccc(F)cc3)c(=O)c2=O)CC1		-9.92% (inactive)
Cc1ccc(C(=O)NC(=C(Cl)Cl)S(=O)(=O)c2ccccc2)cc1		-9.1% (inactive)
Oc1cccc(Nc2nc(O)c(/C=C3\C=Nc4ccccc43)s2)c1	23.1 µM (active)	
CCOC(=O)c1c(C)oc2ccc(N(C(=O)c3ccncc3)S(=O)(=O)c3ccc(Br)cc3)cc12		0.275% [at 46.1 µM] (inactive)
CC(=O)c1c(C)oc2c1cc(NS(=O)(=O)c1ccc(Br)cc1)c1ccccc12		-5.41% [at 46.1 µM] (inactive)
O=C(O)c1cccc(-c2ccc(/C=N/Nc3ccc([N+](=O)[O-])cc3)o2)c1	18.4 µM (active)	
COc1cc(N(C)C)c(OC)cc1/C=C/c1ccnc2ccccc12	20.6 µM (active)	
Cc1ccc(NC(=O)c2ccc([N+](=O)[O-])s2)cc1S(=O)(=O)N1CCOCC1		3.79% (inactive)
CN(C)CCCNc1cc(N2CCN(C3CCCCC3)CC2)c2noc3c2c1C(=O)c1ccccc1-3	20.6 µM (active)	
COc1ccc2o/c(=N/NC(=O)c3cccs3)c(C(N)=O)cc2c1	14 µM (active)	
N#CCc1ccc(NC(=O)/C=C/c2ccc([N+](=O)[O-])o2)cc1	8.2 µM (active)	
Cc1c(C(=O)Nc2cccnc2)oc2ccc(Br)cc12		-3.28% (inactive)
